Some test systems named below: ERN1; FER; FES; FGFR1; FGFR2; FGFR3; FGFR4; FGR; FLT1; FLT3-autoinhibited; FLT3; FLT4; FRK; FYN; GAK.
Common to all, as to conditions: concentration: 1 μM, replicates: in singlicate; n = 1
The subject of another test is T1, ERK4.
T1 construct: gene MAPK4

For the next test, the system named is T2, ERK5.
T2 construct: gene MAPK7

In the next test the test system is T3, ERK8.
T3 construct: gene MAPK15

Another test concerns T4, FAK.
T4 construct: gene PTK2

A further test has as its system T5, GCN2(Kin.Dom.2,S808G).
T5 construct: gene EIF2AK4
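Further: KINOMEscan kinase panel screen.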

With `CC(C)(C)c1ccc(-n2cnc3c(N)ncnc32)cc1` [SKF-97263], the “%Inh” value is 0% in the test on ERK4; 0% in the test on ERK5; 48% with ERK8; 6% in the test with ERN1; 0% with FAK; 13% with FER. For the same compound, the “%Inh” value in the test with FES amounted to 13%; in the test on FGFR1, 12%; in the test with FGFR2, 20%; in the test with FGFR3, 15%; in the test with FGFR4, 10%; in the test with FGR it was 30%. For the same compound, the “%Inh” value in the test with FLT1 was 7%; with FLT3-autoinhibited, 17%; in the test with FLT3 it was 6%; in the test on FLT4, 15%; in the test on FRK, 0%; in the test on FYN, 2%. Moreover, the entries for the “%Inh” value in the test on GAK and with GCN2(Kin.Dom.2,S808G) were 9% and 11%, respectively.
For the compound `Fc1cccc(COc2ccc(Nc3ncnc4cc[nH]c34)cc2Cl)c1`, the “%Inh” value with ERK4 stood at 9%; in the test with ERK5, 0%; in the test on ERK8 it was 7%; with ERN1, 35%; in the test with FAK, 11%; with FER, 31%. Moreover, the “%Inh” value turned out to be 21% in the test on FES; 14% with FGFR1; 8% in the test with FGFR2; 10% with FGFR3; 11% with FGFR4; 18% with FGR. In addition, the “%Inh” value in the test on FLT1 stood at 6%; in the test with FLT3-autoinhibited it was 16%; in the test on FLT3, 0%; in the test on FLT4 it was 0%; in the test on FRK, 21%; in the test with FYN, 13%. In addition, the results for the “%Inh” value in the test with GAK and in the test on GCN2(Kin.Dom.2,S808G) were 14% and 0%, respectively.
`Oc1ccc2ncnc(Nc3ccc(OCc4ccccc4)cc3)c2c1` [GI262866]: the “%Inh” value in the test with ERK4 is 0%; in the test on ERK5, 0%; in the test with ERK8, 57%; with ERN1, 19%; in the test on FAK, 0%; with FER it was 0%. The “%Inh” value in the test with FES turned out to be 0%; in the test on FGFR1, 0%; with FGFR2 it was 0%; in the test with FGFR3 it was 0%; with FGFR4, 66%; in the test with FGR, 4%. Moreover, the “%Inh” value in the test with FLT1 is 29%; in the test on FLT3-autoinhibited, 0%; in the test with FLT3, 60%; with FLT4 it was 21%; in the test on FRK, 0%; in the test with FYN, 7%. Further, the “%Inh” value with GAK was 0%; with GCN2(Kin.Dom.2,S808G), 15%.
`OCCOCCn1ccc2ncnc(Nc3ccc(Oc4cccc(Cl)c4)c(Cl)c3)c21`: the “%Inh” value in the test with ERK4 is on record as 0%; in the test on ERK5, 0%; in the test on ERK8 it was 0%; in the test on ERN1 it was 0%; in the test on FAK it was 0%; with FER, 24%. The “%Inh” value in the test with FES is listed as 6%; in the test with FGFR1 it was 27%; in the test with FGFR2, 0%; with FGFR3, 0%; with FGFR4 it was 0%; in the test on FGR, 2%. Moreover, the “%Inh” value with FLT1, in the test on FLT3-autoinhibited, in the test on FLT3, in the test on FLT4, in the test with FRK and in the test with FYN was 0% throughout. Also, the “%Inh” value in the test on GAK and with GCN2(Kin.Dom.2,S808G) was 0% throughout.
As for `COc1ccc(NC(=O)c2ccc(-c3cc(-c4nnc(C)o4)ccc3C)cc2)cc1` [GW595885], the “%Inh” value with ERK4 was 0%; in the test on ERK5, 0%; in the test on ERK8, 0%; in the test on ERN1, 0%; in the test with FAK, 0%; in the test on FER, 6%. For the same compound, the “%Inh” value in the test on FES worked out at 0%; in the test with FGFR1 it was 0%; in the test with FGFR2, 0%; in the test on FGFR3 it was 16%; in the test with FGFR4 it was 0%; in the test with FGR, 10%. In addition, the “%Inh” value in the test with FLT1 turned out to be 19%; with FLT3-autoinhibited, 0%; in the test on FLT3 it was 0%; in the test on FLT4, 0%; in the test with FRK, 10%; in the test with FYN, 6%. For the same compound, the “%Inh” value in the test with GAK is reported as 0%; with GCN2(Kin.Dom.2,S808G) it was 14%.
In the case of `FC(F)(F)c1ccc(-c2nn3ncccc3c2-c2ccnc(Nc3cccc(C(F)(F)F)c3)n2)cc1` [GW828205], the “%Inh” value stood at 0% in the test with ERK4; 0% in the test with ERK5; 0% in the test on ERK8; 0% in the test on ERN1; 9% with FAK; 2% in the test with FER. For the same compound, the “%Inh” value with FES worked out at 7%; in the test on FGFR1 it was 33%; in the test on FGFR2, 100%; with FGFR3, 8%; in the test with FGFR4, 3%; in the test on FGR it was 58%. Moreover, the “%Inh” value in the test on FLT1 came to 12%; with FLT3-autoinhibited it was 0%; in the test with FLT3, 0%; with FLT4 it was 8%; in the test on FRK, 0%; in the test on FYN, 0%. Moreover, the “%Inh” value with GAK and in the test on GCN2(Kin.Dom.2,S808G) was 0% each time.
As to `COc1cc2ncnc(Nc3ccc(OCc4ccccc4Br)c(Cl)c3)c2cc1OC.Cl` [GI261590], the “%Inh” value is reported as 32% in the test with ERK4; 0% with ERK5; 0% in the test with ERK8; 0% with ERN1; 0% with FAK; 18% with FER. Besides, the “%Inh” value with FES is listed as 25%; in the test with FGFR1 it was 0%; in the test on FGFR2, 38%; with FGFR3, 12%; in the test with FGFR4, 9%; in the test on FGR, 43%. In addition, the “%Inh” value worked out at 23% with FLT1; 0% with FLT3-autoinhibited; 0% in the test on FLT3; 0% with FLT4; 6% in the test on FRK; 0% in the test on FYN. In addition, the “%Inh” value was 0% with GAK and 24% in the test with GCN2(Kin.Dom.2,S808G).
Regarding `Cl.Cn1ccc(-c2cccc(Nc3ccnc4cc(-c5nccs5)ccc34)c2)n1` [GW525701], the “%Inh” value worked out at 9% in the test with ERK4; 0% in the test on ERK5; 0% with ERK8; 0% in the test with ERN1; 0% with FAK; 8% in the test with FER. The “%Inh” value in the test on FES was 22%; in the test on FGFR1 it was 0%; with FGFR2 it was 0%; in the test on FGFR3, 11%; in the test on FGFR4, 0%; in the test on FGR, 53%. Besides, the “%Inh” value with FLT1 came out at 0%; in the test with FLT3-autoinhibited, 0%; with FLT3 it was 0%; in the test on FLT4, 7%; with FRK it was 0%; with FYN, 3%. Further, the “%Inh” value in the test on GAK worked out at 19%; in the test on GCN2(Kin.Dom.2,S808G), 0%.
For `Fc1cccc(COc2ccc(Nc3ncnc4sc(-c5ccc[nH]5)cc34)cc2Cl)c1` [GW707818], the “%Inh” value in the test with ERK4 stood at 51%; in the test with ERK5, 6%; in the test with ERK8, 0%; in the test with ERN1, 10%; with FAK, 0%; with FER, 12%. In addition, the “%Inh” value is given as 0% in the test with FES; 0% in the test on FGFR1; 0% in the test with FGFR2; 6% in the test on FGFR3; 12% in the test on FGFR4; 3% with FGR. The “%Inh” value in the test with FLT1 was 22%; with FLT3-autoinhibited it was 7%; with FLT3, 0%; with FLT4 it was 3%; in the test on FRK, 0%; with FYN, 45%. Moreover, the entries for the “%Inh” value in the test on GAK and with GCN2(Kin.Dom.2,S808G) were 4% and 0%, respectively.
Consider `CNc1nccc(-c2c(-c3ccc(F)cc3)ncn2C2CCN(C)CC2)n1` [SB-222903], for which the “%Inh” value in the test with ERK4 is reported as 0%; in the test with ERK5 it was 9%; with ERK8 it was 6%; with ERN1, 0%; in the test on FAK, 43%; in the test on FER, 0%. Moreover, the “%Inh” value in the test with FES, with FGFR1, in the test on FGFR2, in the test on FGFR3, in the test with FGFR4 and in the test on FGR was 0% each time. Also, the “%Inh” value in the test on FLT1, in the test on FLT3-autoinhibited, in the test with FLT3, in the test with FLT4, with FRK and in the test on FYN was 0% each time. The “%Inh” value is listed as 6% in the test on GAK and 3% with GCN2(Kin.Dom.2,S808G).

Source of the values: paper PMC5540273 (PLoS ONE, 2017).
